From PubChem BioAssay (NCI)
“And” between values parts separate entries of the source, which are not always exact repeats. Identical values can stand only once. Compounds without any hit were thinned out: in the full panel of roughly 79,000, 15% have a hit. The source made the active and inactive calls. Rule as the data show it: active = growth inhibition above about 70%; inactive = the rest.

Experiments:
[1] = NCI Yeast Anticancer Drug Screen. Data for the rad50 strain (AID 155);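 also: 0% = growth of vehicle-only cultures of the same strain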; details: S. cerevisiae rad50 strain growth inhibition; at 50.0 µM; hits give high values
In short: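 Cells are treated with compound, grown, and their growth is then scored against vehicle-only cultures of the same repair-deficient yeast strain.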

[2] = NCI Yeast Anticancer Drug Screen. Data for the mec2-1 strain (AID 157); details: S. cerevisiae mec2-1 strain, at 50.0 µM, hits give high values
In short: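 Growth inhibition is read against vehicle-treated controls after compound exposure of the mec2-1 yeast strain, which is defective in DNA damage repair or cell cycle control.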

[3] = NCI Yeast Anticancer Drug Screen. Data for the sgs1 mgt1 strain (AID 161);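 also: 0% = growth of cultures given vehicle only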; details: S. cerevisiae sgs1 mgt1 strain, at 50.0 µM, hits give high values
In short: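 Yeast cells carrying a defined DNA-repair defect were exposed to test compounds. Growth inhibition was measured relative to vehicle-treated controls.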

[4] = NCI Yeast Anticancer Drug Screen. Data for the cln2 rad14 strain (AID 165);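 also: 0% = growth equal to vehicle treated cultures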; details: S. cerevisiae cln2 rad14 strain, at 50.0 µM, hits give high values
In short: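 Growth inhibition, relative to vehicle-treated controls, is the read-out. The test organism is a yeast strain with defined genetic alterations, cln2 rad14.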

[5] = NCI Yeast Anticancer Drug Screen. Data for the bub3 strain (AID 167); details: S. cerevisiae bub3 mutant strain, at 50.0 µM, hits give high values
In short: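 Part of a panel of yeast mutants defective in DNA damage repair or cell cycle regulation. Each strain is grown with compound, and inhibition is calculated relative to solvent-treated cultures.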

[6] = NCI Yeast Anticancer Drug Screen. Data for the mlh1 rad18 strain (AID 175); details: S. cerevisiae mlh1 rad18 strain growth inhibition; at 50.0 µM; hits give high values
In short: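 Cells of a genetically altered yeast strain, deficient in DNA damage repair, were treated with compound. Their growth was then compared with that of vehicle-treated cultures to give inhibition.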

Measured: growth inhibition

CN1c2ccccc2NP1(=S)c1ccccc1 (stereo not given)
active: [2] 80% | [3] 95.2% | [6] 83.2%
inactive: [1] 69.5% | [4] 40.5% | [5] 55.9%

O=CNNC(=O)C(Cl)Cl
inactive: [1] 4.25% | [2] -11.9% | [3] -10.1% | [4] -31.3% | [5] -3.45% | [6] 8.9%

O=[As](O)(O)c1ccccc1Cl
inactive: [1] 14.1% | [2] -13.4% | [3] -32.1% | [4] 4.55% | [5] 3.2% | [6] 16.6%

O=C(O)CC(=O)O.[Co+2].[NH-]CC(=O)O.[NH-]CC(=O)O
inactive: [1] 15.4% | [2] -6.65% | [3] 10.2% | [4] 0.8% | [5] -0.9% | [6] -15.9%

O=C1C[C@@H]2OCC=C3C[N+]4([O-])CC[C@]56c7ccccc7N1[C@H]5[C@H]2[C@H]3C[C@@H]64 (stereo not given in full)
inactive: [1] -4.85% and -6.5% | [2] -7.75% and -6.3% | [3] 2.05% | [4] 0.9% | [5] 25.4% | [6] -3.15% and -3.7%

NCCN.NCCN.[Cl-].[O]=[Os+2]=[O]
inactive: [1] 0.8% and 3.45% | [2] -22% and 1% | [3] -6.15% and -20.8% | [4] -20.3% and 23.3% | [5] -40.6% and 0.3% | [6] -6.3% and -13.2%

N#CCCCCl
inactive: [1] 27.1% | [2] 15.8% | [3] 14.9% | [4] 26.1% | [5] 29.8% | [6] 30.5%

CC1CN1P1(N2CC2C)=NP(N2CC2C)(N2CC2C)=NP(N2CC2C)(N2CC2C)=N1 (stereo not given)
inactive: [1] -2.45% | [2] 1.3% | [3] 2.75% | [4] 15.7% | [5] -2.2% | [6] 5.5%

COc1ccc(NC2=NCCO2)c2ccccc12
inactive: [1] -11.9% | [2] -42.3% | [3] -31.1% | [4] -0.3% | [5] -13.4% | [6] -20.9%

O=C1/C(=C\c2ccccc2)N2CCC1CC2
inactive: [1] 4.2% | [2] -18.1% | [3] -1.65% | [4] -70.6% | [5] -18.1% | [6] -20.6%

CC(C)CCC(=O)OC1CCC2(C)C(=CCC3C4CCC(=O)C4(C)CCC32)C1 (stereo not given)
inactive: [1] 3.35% | [2] 12.1% | [3] 5.35% | [4] -18.7% | [5] -1.9% | [6] 13.2%

C[N+](C)(C)CC1CCCCC1=O (stereo not given)
inactive: [1] 24.1% | [2] 11.6% | [3] 17.9% | [4] 21.8% | [5] 11.7% | [6] 44.5%

CCOS(=O)OCC
inactive: [1] 19% | [2] 0.35% | [3] -26.1% | [4] 17.9% | [5] 17.6% | [6] 9.2%

COC(=O)C(C)N(CCCl)P(=O)(N1CC1)N1CC1 (stereo not given)
inactive: [1] 5.4% | [2] 8.2% | [3] 11.4% | [4] 9.1% | [5] 4.35% | [6] 1.85%

CC(=O)O[C@H]1C(=O)[C@@]2(C)C(C(OC(=O)c3ccccc3)[C@]3(O)C[C@H](OC(=O)C(OC(=O)CCCC(=O)NCCCN(C)C)C(NC(=O)c4ccccc4)c4ccccc4)C(C)=C1C3(C)C)C1(OC(C)=O)COC1C[C@@H]2O (stereo not given in full)
inactive: [1] -1.1% | [2] -0.35% | [3] 3.8% | [4] -10.3% | [5] -0.95% | [6] 7.35%

CCCO[As](=O)(OCCC)OCCC
inactive: [1] 5.55% | [2] 6.95% | [3] 5.8% | [4] 11.8% | [5] 24.1% | [6] -9.1%

O=c1[nH]c2ccccc2c(=O)n1-c1ccccc1
inactive: [1] -8.1% | [2] -4.45% | [3] -1.05% | [4] -6.05% | [5] -2% | [6] -15.4%

CO[C](=[W])c1ccccc1.[C-]#[O+].[C-]#[O+].[C-]#[O+].[C-]#[O+].[C-]#[O+]
inactive: [1] 12.2% | [2] -0.6% | [3] -2.3% | [4] 1.55% | [5] 1.05% | [6] -4.1%

CO[As](OC)c1ccc(N=Nc2ccc(N(C)C)cc2)cc1
active: [1] 98.4% | [2] 99.2% | [3] 98.9% | [4] 98.6% | [5] 99% | [6] 99.2%

S=P(Nc1ccccc1Cl)(Nc1ccccc1Cl)c1ccccc1
inactive: [1] 30.3% | [2] 25.8% | [3] 39.9% | [4] 37.9% | [5] 39.4% | [6] 21%

CCCC1C(=O)NC(=O)NC1=O
inactive: [1] 6.3% | [2] -6% | [3] -0.75% | [4] -10.9% | [5] 3.75% | [6] -1.05%

FC(F)(F)c1ccc(Cl)c(NC2=NCCS2)c1
inactive: [1] 14.2% | [2] 24.8% | [3] 19.4% | [4] 11.2% | [5] 11% | [6] 20.2%

Cc1cc(C)[n+](CCc2ccccc2)c(C)c1
inactive: [1] 5.15% | [2] 2.55% | [3] -3.25% | [4] -6.3% | [5] 2.4% | [6] 4.25%

CN(C)c1ccc(N=Nc2c([O-])ccc3ccccc23)cc1.[C-]#[O+].[C-]#[O+].[Ir]
inactive: [1] -7.05% | [2] -14.2% | [3] -30.2% | [4] 34% | [5] -10.2% | [6] -4.7%

C=CCOC(N)=O
inactive: [1] 6.85% | [2] 8.3% | [3] -0.3% | [4] 20.9% | [5] 22.5% | [6] 1.65%

CC1=CC=NC(Cl)(Cl)N1
inactive: [1] 19.4% | [2] -9.6% | [3] -15.7% | [4] 13.6% | [5] -1.35% | [6] 20.4%

NC(C(=O)[O-])C(=O)[O-].NC1CCCCC1N.[Pt+4]
inactive: [1] 7.35% | [2] -5.95% | [3] 5.75% | [4] -31.6% | [5] -17.9% | [6] -3.2%

c1ccc2c(c1)CCNC2
inactive: [1] 21.8% | [2] 13.2% | [3] 19% | [4] 5.15% | [5] -0.55% | [6] 24.4%

CCN(CC)C(=O)N1CN(c2ccccc2)C2(CCN(CCCSc3ccc(F)cc3)CC2)C1=O
inactive: [1] 13.5% | [2] 0.65% | [3] 15.8% | [4] 12.4% | [5] 48.4% | [6] 20.6%

Clc1ccc2c(c1)Cc1cc(N(CCBr)CCBr)ccc1-2
inactive: [1] 24.8% | [2] 13.1% | [3] 40% | [4] 46.6% | [5] 12.4% | [6] 47.1%

CO[C@H]1C=C[C@@]23c4cc5c(cc4CO[C@]2(O)CN(C)[C@H]3C1)OCO5
inactive: [1] -16.2% | [2] -1.35% | [3] -10.8% | [4] -1.35% | [5] 1.8% | [6] -41%

CC1C(=O)OC2CC[N+]3([O-])CC=C(COC(=O)C(C)(O)C1(C)O)C23 (stereo not given)
inactive: [1] -0.6% | [2] -37.2% | [3] -14.7% | [4] -5.25% | [5] -9.25% | [6] -84.4%

C(/COc1cccnc1)=N\NC1=NCCN1
inactive: [1] -12.2% | [2] -29.6% | [3] -44.8% | [4] 3.7% | [5] -21.9% | [6] -35.9%

CNP1(NC)=NP(N(C)C)(N(C)C)=NP(N(C)C)(N(C)C)=N1
inactive: [1] -15.9% | [2] 0.45% | [3] -3% | [4] -19.4% | [5] 11.6% | [6] 13.2%

COc1cccc(C)c1C1CC2CCCN2O1 (stereo not given)
inactive: [1] 16.6% | [2] 5.5% | [3] 5.95% | [4] 9.4% | [5] 14.7% | [6] 5.3%

CC(C)CCN(CCC(C)C)CC(O)c1ccc(Br)cc1 (stereo not given)
inactive: [1] 5.1% | [2] -13.1% | [3] 6.1% | [4] -47.5% | [5] -15.6% | [6] 0.35%

COc1cccc(C2CC23C(=O)NC(=O)NC3=O)c1 (stereo not given)
inactive: [1] -18% | [2] -14.2% | [3] -2.1% | [4] 6.6% | [5] -19.2% | [6] -21.2%

CC[CH2][Sn](=[O])[CH2]c1ccccc1
inactive: [1] 11.9% | [2] 24.6% | [3] 13.6% | [4] 8.9% | [5] 17.5% | [6] -44.5%

Cc1ccc2ccccc2c1
inactive: [1] 3.9% | [2] -14.5% | [3] -6.05% | [4] -3.05% | [5] 2.4% | [6] -7.35%

COc1ccc2c3c1OC1C(Oc4nnnn4-c4ccccc4)C=CC4C(C2)N(C)CCC341 (stereo not given)
inactive: [1] 39.2% | [2] 5.55% | [3] 13.5% | [4] 21.6% | [5] -5.75% | [6] 12.5%
